Data as given in PubChem BioAssay (NCI).
Several values for one entry are separate records, joined by “and”; a condition that tells them apart may be missing. Equal entries are not always repeated. Compounds without any hit were thinned out: in the full panel of roughly 83,000, 20% have a hit.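 Assay: single dose, 48 h. Readout: percent growth (0 = no net growth; negative = cell death). Active: <10.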 A number with no mark means an inactive call. Activity calls are given as the source filed them.

System: MDA-MB-468 breast
Experiment: NCI-60 one-dose screen, 48 h (100 = growth as untreated, 0 = no growth, -100 = all killed)
Conditions: 10 µM unless noted

SMILES	growth
COc1ccc(CN2C(=O)OC(C)(COC(C)=O)C2=O)cc1 (stereo not given)	92.9%
CNS(=O)(=O)c1cccc(-c2ccc3c4c(n(C)c(=O)c3c2)-c2ccccc2C4=O)c1	83.4%
C=C(C)[C@@H]1CC[C@]2(C(N)=O)CC[C@]3(C)[C@H](CC[C@@H]4[C@@]5(C)CC[C@H](OCCC#N)C(C)(C)[C@@H]5CC[C@]43C)[C@@H]12	72.2%
O=C(OCc1ccc2c(Cl)cc(Cl)c(O)c2n1)N1CCNCC1	33.6%
Cc1cc(O)c(C(C)C)cc1N	8.67% (active) and -40.1% (active)
COc1cc(/C=C2\C(=O)N(CCCCn3c4ccccc4c(=O)c4ccccc43)c3ccccc32)cc(OC)c1O	46.2%
COc1cc(-c2nn(-c3cccc(NC(=O)c4ccc(N5CCOCC5)c(C(F)(F)F)c4)c3)cc2-c2ccncc2)ccc1Cl	-37.8% (active)
COc1ccc(OC)c(CCn2cncc2-c2c[nH]c3ccc(Cl)cc23)c1	-14.9% (active)
CCOC(=O)/C=C\C(=O)NC(N)=O	88.6%
CCCCCCCCCCCCCCNCc1ccccc1	-29.3% (active)
Clc1cc(Cl)c(OCC#CI)cc1Cl	-26% (active)
CN1CCN(C(=O)[C@@]2(C)CC[C@]3(C)CC[C@]4(C)C(=CC[C@@H]5[C@@]6(C)C/C(=C/c7ccncc7)C(=O)C(C)(C)[C@@H]6CC[C@]54C)[C@@H]3C2)CC1	37.5%
OC(c1ccccn1)C(O)c1ccccn1 (stereo not given)	113%
COc1ccc(C2=NN(C(=O)c3cc(-c4ccc(C)cc4)nc4ccccc34)C(c3cc(-c4ccccc4)nn3-c3ccccc3)C2)cc1 (stereo not given)	98.1%
CCOC(=O)c1c(C)c2c(n1Cc1ccccc1)CSCC2=O	-9.03% [100 µM] (active)
COc1ccc(C2CC(c3cccs3)=NN2c2ccc(S(N)(=O)=O)cc2)cc1 (stereo not given)	8.49% (active)
C#CCOCC1CN(C)C(=O)O1 (stereo not given)	118%
CCOC(=O)CCCCCCCCC(=O)OCC	104%
CC(C)(C)CC(C)(C)Cc1ccc(OCCOCC[N+](C)(C)Cc2ccccc2)cc1	-35.3% (active)
CC1(C)CC[C@]2(C(=O)N3CCOCC3)CC[C@]3(C)C(=CC[C@@H]4[C@@]5(C)C/C(=C/c6ccco6)C(=O)C(C)(C)[C@@H]5CC[C@]43C)[C@@H]2C1	82.3%

SMILES	growth
O=C(Cc1ccccc1)NNc1nc(Cl)nc(N2CCN(C(c3ccccc3)c3ccccc3)CC2)n1	38.2%
COc1cc2ncnc(Nc3ccc(F)c(Cl)c3)c2cc1OCC(=O)N1CCOCC1	-15.9% (active)
CC/C=C\C[C@@H]1C/C=C2/C(=O)C=C[C@H]2C/C=C\CCCC(=O)O1	-63.3% (active)
CN1CCN(CC(=O)Nc2ccc(-c3nc4ccccc4s3)cc2)CC1	-11.4% (active)
COC(=O)c1ccc2c(c1)nc(-c1ccc(Cl)cc1)n2-c1cc(C(C)(C)C)[nH]n1	37.4%
Cc1ccc2c(ccc3c[n+]4c5ccccc5ccc4n32)c1	-56.3% (active)
O=C1c2c(Cl)c(Cl)c(Cl)c(Cl)c2C(=O)C2(Cl)CC=CCC12Cl (stereo not given)	-77.2% (active)
OC[C@@H](O)[C@@H](O)CO	102%
CCOC(=O)c1nnn(-c2no[n+]([O-])c2-c2ccc(OC)cc2)c1COc1cccc2cccnc12	33.6%
O=C1CCc2c(sc3[nH]c(=S)n(Cc4ccccc4)c(=O)c23)C1	-3.67% (active)
CCCCn1c(-c2ccc(C(=O)O/N=C(\N)c3ccc4ccccc4c3)cc2)nc(-c2ccccc2)c1-c1ccccc1	79.9%
COc1ccc(OC)c(Nc2nc3nonc3nc2Nc2cc(OC)ccc2OC)c1	63.1%
COc1cc(C(=O)/C=C/c2c(C)n([O-])c3ccc(C(F)(F)F)cc3[n+]2=O)cc(OC)c1OC	36.8%
CC(=O)OC(C(=O)O)c1ccccc1 (stereo not given)	104%
CSc1nc2ncnc(SC)c2[nH]1	106%
CC(C)(C)NC(=O)C(OC(=O)C1CCc2cc(F)ccc2O1)c1ccccc1Cl (stereo not given)	105%
CN1C(=O)CCC(N2C(=O)c3cccc(NCCOCCOCCNC(=O)c4cc5c(o4)C(=O)c4ccccc4C5=O)c3C2=O)C1=O (stereo not given)	-28.3% (active)
Cc1csc(Nc2nc(-c3ccc(Cl)cc3)nc(C(Cl)(Cl)Cl)n2)n1	9.54% (active)
O=C(Nc1ccc2ncnc(Nc3ccc(Oc4cccc(F)c4)c(Cl)c3)c2c1)c1ccc(CNCCO)cc1	-46% (active)
CC1(C)OC(=O)CC1=O	100%
